A number with no mark means an inactive call.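 The calls were made as follows: active = mean tau seeding fluorescence area under 1% of vehicle, meaning inhibition above a set limit; inactive = the rest.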

The term inhibition denotes the drop in the measured response relative to a control, in per cent.

Sequence of Microtubule-associated protein tau (Homo sapiens) (P10636 whole entry, looked up): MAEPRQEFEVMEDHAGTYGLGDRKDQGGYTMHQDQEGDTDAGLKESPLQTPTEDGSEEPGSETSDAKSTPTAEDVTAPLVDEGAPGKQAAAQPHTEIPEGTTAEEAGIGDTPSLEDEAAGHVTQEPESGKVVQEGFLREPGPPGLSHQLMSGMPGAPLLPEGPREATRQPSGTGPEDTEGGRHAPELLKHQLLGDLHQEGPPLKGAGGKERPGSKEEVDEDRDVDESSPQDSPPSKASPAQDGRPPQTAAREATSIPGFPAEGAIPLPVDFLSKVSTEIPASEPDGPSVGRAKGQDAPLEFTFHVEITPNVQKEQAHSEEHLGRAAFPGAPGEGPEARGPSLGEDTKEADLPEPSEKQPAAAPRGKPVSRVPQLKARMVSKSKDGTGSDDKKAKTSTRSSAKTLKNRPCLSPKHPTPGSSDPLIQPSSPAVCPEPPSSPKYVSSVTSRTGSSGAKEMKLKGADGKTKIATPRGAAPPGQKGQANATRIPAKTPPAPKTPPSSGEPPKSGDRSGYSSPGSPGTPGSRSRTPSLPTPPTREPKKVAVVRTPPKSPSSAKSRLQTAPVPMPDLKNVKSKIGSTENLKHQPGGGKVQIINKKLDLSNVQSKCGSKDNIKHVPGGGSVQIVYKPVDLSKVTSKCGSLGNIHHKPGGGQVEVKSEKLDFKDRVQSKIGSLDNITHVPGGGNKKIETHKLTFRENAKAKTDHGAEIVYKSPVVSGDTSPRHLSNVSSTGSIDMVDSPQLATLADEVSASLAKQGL

The test has as its target Microtubule-associated protein tau (Homo sapiens) (UniProt P10636). Briefly: blockers of AD brain-seeded tau fibril growth – biochemical, seed amplification, ThT fluorescence, primary screen (AID 2061166). To be noted: Recombinant tau seeded by AD brain, ThT fluorescence AUC; at 100 µM; active compounds read high.
With `COc1ccc2c(c1)[nH]c1c(C)nccc12`, the inhibition was 35.5%.

Regarding `O=C1C=C2C=CC3CC2(O1)C1CCCCN31` (configuration not stated), the inhibition is 17%. For the compound `O=C(CS(=O)C(c1ccccc1)c1ccccc1)NO` (configuration not stated), the inhibition is 7.82%. Take `CNC(=O)Oc1cccc2ccccc12`: the inhibition is 63.7%. With `Cc1cccc(C(C)c2cnc[nH]2)c1C` (configuration not stated), the inhibition was 17.4%. Regarding `Cn1cc(C2=C(c3cn(C4CCN(Cc5ccccn5)CC4)c4ccccc34)C(=O)NC2=O)c2ccccc21`, the inhibition is 18.6%.

For the compound `COc1ccc(C(=O)O)cc1OC`, the inhibition is 11.4%.

With `c1cncc(C2=NCCC2)c1`, the inhibition is 32.6%. The figure for `O=c1c2ccccc2[se]n1-c1ccccc1` is 51.6%. `COc1ccc2c3c([nH]c2c1)C(C)=NCC3`: the inhibition is 11.8%. As for `COc1ccc(C(CN(C)C)C2(O)CCCCC2)cc1` (configuration not stated), the inhibition was 40.8%. With `Cn1c(CCCC(=O)O)nc2cc(N(CCCl)CCCl)ccc21`, the inhibition is 48%.

For the origin of these results see PubChem BioAssay AID2061166 (Soto Lab, Mitchell Center for Alzheimers Disease and …, 2025).
